The results in this text go back to PubChem BioAssay (NCI).

SMILES strings stand for the structures. The panel holds about 79,000 compounds, 15% with a hit somewhere; the sample as a whole holds those more often. Unmarked numbers belong to inactive results. Calls of active or inactive are those of the source. Rule as the data show it: active = growth inhibition above about 70%; inactive = the rest.

The nature of experiment [1]: NCI Yeast Anticancer Drug Screen. Data for the rad50 strain (AID 155).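 Also: 0% = growth of vehicle-only cultures of the same strain.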 Particulars: S. cerevisiae rad50 strain growth inhibition, active compounds read high. The gist of the method: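 Compounds were tested on a yeast strain with an engineered DNA damage repair alteration; the reported value is growth inhibition normalised to vehicle treatment.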
The nature of experiment [2]: NCI Yeast Anticancer Drug Screen. Data for the mec2-1 strain (AID 157). Particulars: S. cerevisiae mec2-1 strain, active compounds read high. The gist of the method: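 mec2-1 yeast strain, carrying an alteration in DNA damage repair or cell cycle control, was exposed to compounds; growth inhibition was measured relative to vehicle-treated controls.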
A short description of experiment [3]: NCI Yeast Anticancer Drug Screen. Data for the sgs1 mgt1 strain (AID 161).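 Also: 0% = growth of cultures given vehicle only.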 Particulars: S. cerevisiae sgs1 mgt1 strain, active compounds read high. The procedure, abridged: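 Growth of a repair-deficient yeast mutant was monitored after compound treatment and expressed as inhibition relative to vehicle-treated cultures.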
The nature of experiment [4]: NCI Yeast Anticancer Drug Screen. Data for the cln2 rad14 strain (AID 165).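 Also: 0% = growth equal to vehicle treated cultures.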 Particulars: S. cerevisiae cln2 rad14 strain, active compounds read high. The procedure, abridged: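 Yeast carrying cln2 and rad14 alterations (cell cycle control and DNA damage repair) were exposed to compounds. Growth inhibition was measured against vehicle-treated controls.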
Experiment [5] in a line: NCI Yeast Anticancer Drug Screen. Data for the bub3 strain (AID 167). Particulars: S. cerevisiae bub3 mutant strain, active compounds read high. The procedure, abridged: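 Growth of a checkpoint-deficient yeast mutant is measured after compound exposure. Values represent inhibition relative to vehicle.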
Experiment [6] is described as follows: NCI Yeast Anticancer Drug Screen. Data for the mlh1 rad18 strain (AID 175). Particulars: S. cerevisiae mlh1 rad18 strain growth inhibition, active compounds read high. The gist of the method:
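Growth inhibition of the yeast strain was measured after compound exposure and expressed relative to vehicle-treated controls. The strain carries defined defects in DNA damage repair.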

Where [7] appears, read: at 5.0 µM (retest, dose inferred, filed as 0.5).
The mark [8] stands for this setting: at 50.0 µM (retest, dose inferred, filed as 5.0).

As to `S=P(S)(Oc1ccccc1)Oc1ccccc1`, the growth inhibition in experiment [1] (setting [7]) is -10%; in experiment [1] (setting [8]) it was 25%; in experiment [1] (at 50.0 µM) it was 56%; in experiment [2] (setting [7]), -18%; in experiment [2] (setting [8]), 18%; in experiment [2] (at 50.0 µM), 77.7% (active). In addition, the growth inhibition in experiment [3] (setting [7]) is 1%; in experiment [3] (setting [8]) it was 17%; in experiment [3] (at 50.0 µM), 40.4%; in experiment [4] (setting [7]) it was -11%; in experiment [4] (setting [8]) it was 20%; in experiment [4] (at 50.0 µM), 92.9% (active). In addition, the growth inhibition was -4% in experiment [5] (setting [7]); 38% in experiment [5] (setting [8]); 75.2% (active) in experiment [5] (at 50.0 µM); -12% in experiment [6] (setting [7]); 10% in experiment [6] (setting [8]); 90.2% (active) in experiment [6] (at 50.0 µM).

Take `OC(c1ccc(Cl)cc1)C(Cl)(Cl)Cl` (stereo not drawn): the growth inhibition is 6% in experiment [1] (setting [7]); 98% (active) in experiment [1] (setting [8]); 97.6% (active) in experiment [1] (at 50.0 µM); 0% in experiment [2] (setting [7]); 98% (active) in experiment [2] (setting [8]); 96.8% (active) in experiment [2] (at 50.0 µM). Moreover, the growth inhibition in experiment [3] (setting [7]) is -1%; in experiment [3] (setting [8]) it was 35%; in experiment [3] (at 50.0 µM) it was 81.2% (active); in experiment [4] (setting [7]) it was 1%; in experiment [4] (setting [8]) it was 96% (active); in experiment [4] (at 50.0 µM), 77.8% (active). In addition, the growth inhibition in experiment [5] (setting [7]) is -8%; in experiment [5] (setting [8]) it was 99% (active); in experiment [5] (at 50.0 µM), 95.3% (active); in experiment [6] (setting [7]), 3%; in experiment [6] (setting [8]) it was 97% (active); in experiment [6] (at 50.0 µM), 97.5% (active).

`[C](#Cc1ccccc1)[Hg][C]#Cc1ccccc1`: the growth inhibition in experiment [1] (setting [7]) is 65%; in experiment [1] (setting [8]) it was 99% (active); in experiment [1] (at 50.0 µM), 98.8% (active); in experiment [2] (setting [7]) it was 94% (active); in experiment [2] (setting [8]) it was 99% (active); in experiment [2] (at 50.0 µM), 98.8% (active). The growth inhibition in experiment [3] (setting [7]) was 94% (active); in experiment [3] (setting [8]) it was 100% (active); in experiment [3] (at 50.0 µM), 99% (active); in experiment [4] (setting [7]), 26%; in experiment [4] (setting [8]), 99% (active); in experiment [4] (at 50.0 µM), 84.9% (active). Moreover, the growth inhibition in experiment [5] (setting [7]) is 21%; in experiment [5] (setting [8]), 99% (active); in experiment [5] (at 50.0 µM), 98.3% (active); in experiment [6] (setting [7]), 24%; in experiment [6] (setting [8]), 99% (active); in experiment [6] (at 50.0 µM), 98.8% (active).

On to `COc1cc(Br)cc(/C=C(\C)[N+](=O)[O-])c1O`, for which the growth inhibition was 11% in experiment [1] (setting [7]); 96% (active) in experiment [1] (setting [8]); 99.5% (active) in experiment [1] (at 50.0 µM); 7% in experiment [2] (setting [7]); 95% (active) in experiment [2] (setting [8]); 99.8% (active) in experiment [2] (at 50.0 µM). The growth inhibition in experiment [3] (setting [7]) was 18%; in experiment [3] (setting [8]), 97% (active); in experiment [3] (at 50.0 µM) it was 99.8% (active); in experiment [4] (setting [7]) it was -5%; in experiment [4] (setting [8]), 94% (active); in experiment [4] (at 50.0 µM) it was 99.5% (active). Besides, the growth inhibition in experiment [5] (setting [7]) is -1%; in experiment [5] (setting [8]), 97% (active); in experiment [5] (at 50.0 µM) it was 99.7% (active); in experiment [6] (setting [7]), 9%; in experiment [6] (setting [8]), 97% (active); in experiment [6] (at 50.0 µM), 99.7% (active).

Regarding `CCC1CC2C3Cc4ccc(OC)c(O)c4C2(CCN3C)CC1=O` (stereo not drawn), the growth inhibition was 6% in experiment [1] (setting [7]); 3% in experiment [1] (setting [8]); -6.45% in experiment [1] (at 50.0 µM); -12% in experiment [2] (setting [7]); -2% in experiment [2] (setting [8]); -6% in experiment [2] (at 50.0 µM). The growth inhibition in experiment [3] (setting [7]) was 19%; in experiment [3] (setting [8]), 9%; in experiment [3] (at 50.0 µM), -8%; in experiment [4] (setting [7]) it was 14%; in experiment [4] (setting [8]), 11%; in experiment [4] (at 50.0 µM), -5.3%. Besides, the growth inhibition in experiment [5] (setting [7]) is 24%; in experiment [5] (setting [8]), 19%; in experiment [5] (at 50.0 µM) it was -1.25%; in experiment [6] (setting [7]), 9%; in experiment [6] (setting [8]), 9%; in experiment [6] (at 50.0 µM), -7.5%.

Regarding `CSc1nncc(=O)[nH]1.[Hg]`, the growth inhibition was 99% (active) in experiment [1] (setting [7]); 99% (active) in experiment [1] (setting [8]); 99.2% (active) in experiment [1] (at 50.0 µM); 99% (active) in experiment [2] (setting [7]); 99% (active) in experiment [2] (setting [8]); 99.5% (active) in experiment [2] (at 50.0 µM). Moreover, the growth inhibition is 100% (active) in experiment [3] (setting [7]); 99% (active) in experiment [3] (setting [8]); 99.5% (active) in experiment [3] (at 50.0 µM); 99% (active) in experiment [4] (setting [7]); 99% (active) in experiment [4] (setting [8]); 99.2% (active) in experiment [4] (at 50.0 µM). Besides, the growth inhibition in experiment [5] (setting [7]) was 99% (active); in experiment [5] (setting [8]), 99% (active); in experiment [5] (at 50.0 µM), 99.2% (active); in experiment [6] (setting [7]), 99% (active); in experiment [6] (setting [8]), 99% (active); in experiment [6] (at 50.0 µM) it was 99.2% (active).
